Measured values from PubChem BioAssay AID757 (NMMLSC, 2007).
Hit rate of the full screen: of about 190,000 compounds, about 520 (0.27%) were called active. Inconclusive results (about 2%) are left out. Shown is part of a subset that was picked to be rich in actives. Unmarked numbers belong to inactive results.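 Rule for the calls: active = GTP binding activity at least 20 points away from the 100% control level, either lower or higher; inconclusive = compound flagged as likely green fluorescent, judged across all proteins; inactive = the rest.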

target: Ras-related C3 botulinum toxin substrate 1 (Homo sapiens) (UniProt P63000); assay: compounds altering fluorescent GTP loading on wildtype Rac1 – biochemical, GST-Rac1 beads, flow cytometry, multiplex, primary screen (AID 757); settings: at 10 µM, actives lie on both sides, 0 = cold GTP competed, 100 = untreated

| Structure (SMILES) | GTP binding activity (% of control) |
| --- | --- |
| COc1cc(C=O)c(Br)cc1OCC(=O)NCc1ccccc1 | 97% |
| CN(C)c1ccc(C(=S)N2CCN(C(=S)Nc3ccc(Cl)cc3)CC2)cc1 | 98% |
| CC(=O)c1ccc(N2CCN(S(=O)(=O)c3c(C)[nH]c(=O)[nH]c3=O)CC2)cc1 | 99% |
| COc1ccc(C)cc1-n1nnnc1SCc1nc2ccccc2c(=O)[nH]1 | 98% |
| CCOc1cc(C2C(C(=O)OC(C)C)=C(C)NC3=C2C(=O)CCC3)cc([N+](=O)[O-])c1O (stereo unspecified) | 98% |
| CCOC(=O)c1ccc(NNC(C)=O)c([N+](=O)[O-])c1 | 99% |
| O=C(NC1CCCCC1)C1CCCN(S(=O)(=O)c2ccc(Br)s2)C1 (stereo unspecified) | 100% |
| O=C(OCC(=O)c1cccs1)c1ccc([N+](=O)[O-])o1 | 99% |
| O=C(NNC(=S)Nc1ccccc1)c1cccc(S(=O)(=O)N2CCOCC2)c1 | 96% |
| O=C(CSc1ccccc1F)NC1CCS(=O)(=O)C1 (stereo unspecified) | 96% |
| O=C(O)CC(SCC(=O)Nc1ccc(Br)cc1)C(=O)O (stereo unspecified) | 96% |
| COc1ccc(/C=C/C(=O)Nc2cccnc2)cc1OC | 98% |
| CC(=O)Nc1ccc(S(=O)(=O)NC2(C(F)(F)F)C(=O)NC(C)=C2C#N)cc1 (stereo unspecified) | 105% |
| O=C(CNC(=O)COc1ccccc1)NCCc1ccccn1 | 102% |
| Nc1ccc(-c2sc(N)nc2-c2ccccc2)cc1 | 98% |
| O=C(c1cn2ccccc2n1)N1CCc2c([nH]c3ccccc23)C1c1ccccn1 (stereo unspecified) | 98% |
| O=C1c2oc3ccc(Br)cc3c(=O)c2C(c2cccc(F)c2)N1CCO (stereo unspecified) | 123% [activator] (active) |
| CC(C)C(C)(C#N)NC(=O)CSc1nncn1-c1ccccc1 (stereo unspecified) | 104% |
| COCCN(CCOC)C(=S)Nc1ccccc1Cl | 95% |
| O=C(CNC1CCCCC1)NCC1(c2ccccc2)CCCC1 | 98% |
| Cc1c(CN2CCCCC2)c(O)n(CCO)c(=O)c1C#N | 94% |
| Cc1ccc(Nc2c(F)c(F)c(F)c(F)c2C(=O)O)c(C)c1 | 154% [activator] (active) |

| Structure (SMILES) | GTP binding activity (% of control) |
| --- | --- |
| CC(Oc1ccc(Br)cc1Br)C(=O)NC1CCCC1 (stereo unspecified) | 96% |
| CC1CCC(NC(=O)C2c3ccccc3C(=O)N2Cc2ccc3c(c2)OCO3)CC1 (stereo unspecified) | 99% |
| COc1ccc(S(=O)(=O)N2CCOCC2)cc1C(=O)Nc1nc2ccccc2s1 | 75% (active) |
| O=C(CC1CCCCC1)NCc1ccc(F)cc1 | 100% |
| CCOc1ccc(NC(=O)NNC(=O)c2ccc(Cl)cc2Cl)cc1 | 96% |
| Cc1cccc(NC(=O)c2cccc(C(F)(F)F)c2)c1 | 98% |
| CSc1ncccc1C(=O)NC1CCCCCC1 | 99% |
| COc1ncnc2sc3c(c12)CCCC3 | 104% |
| CCOC(=O)N1CCN(Cc2nc(Cc3cccc(C(F)(F)F)c3)no2)CC1 | 99% |
| Cc1ccc(NC(=S)NC(=O)c2ccc(-c3ccccc3)cc2)c(C)c1 | 99% |
| CCOc1ccc(-n2cnnn2)cc1S(=O)(=O)N1CCC(C)CC1C (stereo unspecified) | 97% |
| O=C(CNC(=O)c1cc(=O)[nH]c2ccccc12)Nc1ccc(F)c(F)c1 | 97% |
| O=S(=O)(Nc1ccccn1)c1cccc(S(=O)(=O)c2ccc(Cl)cc2)c1 | 97% |
| CCCCNC(=O)C1(c2ccc(OC)cc2)CCOCC1 | 108% |
| Cc1ccc2c(=O)oc(N(C)C)nc2c1 | 94% |
| CCOc1ccc(CN2CCN(Cc3ccon3)CC2CCO)cc1 (stereo unspecified) | 99% |
| CC/C(O)=C1\C(=O)CC(C)(C)CC1=NCCc1nc2ccccc2[nH]1 | 106% |
| O=C(/C=C/c1ccc(Cl)cc1Cl)c1cccnc1 | 92% |
| O=[N+]([O-])c1cccc(Nc2c3ccccc3nc3ccccc23)c1 | 93% |
| O=C(Nc1cccnc1)c1ccc(Cl)c([N+](=O)[O-])c1 | 98% |
| Cc1nc(-c2ccccc2)sc1C(=O)/C=C/N(C)C | 96% |
| COc1cccc(-n2c(=S)sc3c(=O)n(-c4ccccc4OC)c(SCC4OCCO4)nc32)c1 | 100% |

| Structure (SMILES) | GTP binding activity (% of control) |
| --- | --- |
| O=C(NCCCN1CCOCC1)c1ccc(N2CCCC2)c([N+](=O)[O-])c1 | 99% |
| CN(C)CCN=c1cc(-c2ccccc2)oc2ccc(Cl)cc12 | 102% |
| COc1cc(CNC2CCCC2)c(Br)cc1OCc1ccccc1 | 96% |
| CCOC(=O)c1ccc(NC(=S)N2CCCC2)cc1 | 96% |
| Cc1cccc(NC(=S)NC23CN4CN(CN(C4)C2)C3)c1 | 99% |
| Oc1ccccc1N1CCN(C(=S)NCc2ccccc2)CC1 | 103% |
| COc1cccc(CNC(=O)CCC2CCCN(C(=O)c3cc(C)[nH]n3)C2)c1 (stereo unspecified) | 100% |
| Cc1ccc(CCCOC(=O)C[N+]2(C)CCCCC2)cc1 | 100% |
| CCCCCN1CC(O)=C(c2nc(-c3ccc(Cl)cc3)cs2)C1=N | 135% [activator] (active) |
| CCOc1ccccc1N=C1NC(=O)CS1 | 96% |
| Cc1noc(C)c1CCC(=O)O | 97% |
| CCCCCc1nnc(NC(=O)c2ccc(=O)n(C)n2)s1 | 101% |
| CC1CCC2(CC1)NC(=O)N(Cc1nnc(-c3cccs3)o1)C2=O (stereo unspecified) | 94% |
| COc1ccc(NC(=O)N2CCCC(c3nc(-c4ccc(F)cc4)no3)C2)cc1 (stereo unspecified) | 103% |
| O=C(NCc1ccco1)c1nn2cccnc2c1Cl | 99% |
| O=C(/C=C/c1ccccc1Cl)Nc1ccc(S(=O)(=O)Nc2ncccn2)cc1 | 100% |
| O=C(O)COc1ccc(/C=N/O)cc1Br | 92% |
| Cc1ccc(NC(=O)NC2CCCCC2)cc1S(=O)(=O)N1CCOCC1 | 99% |
| O=C(NNC(=O)c1ccc(Cl)cc1Cl)c1cccs1 | 96% |
| Cc1ccc(SC(CC(=O)c2ccc(C(C)(C)C)cc2)C(=O)O)cc1 (stereo unspecified) | 79% (active) |
| O=C1c2oc3ccccc3c(=O)c2C(c2cccc(O)c2)N1c1ccccn1 (stereo unspecified) | 106% |
| CCn1c(CSc2nc(C)cc(C)n2)nnc1SCC(N)=O | 95% |
